Experimental data published in PubChem BioAssay (EPA / NIEHS).
Records with an inconclusive call do not appear. Active and inactive are the calls of the source. Rule for the calls, unless noted: active = hit-call score of the fitted dose curve at least 0.9, where 1 is the maximum; inactive = score below 0.9.

Columns and labels:
[1] = Tanguay_ZF_120hpf_MUSC: Oregon State University Tanguay Lab 120 Hour Post-fertilization zebrafish Assay for Muscle Malformation (AID 2284401)
In short: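 Scored as a binary brightfield endpoint at 120 hpf, fitted versus DMSO. Single dechorionated wild-type (Tropical 5D) zebrafish embryos per well, statically exposed at 28C from 6 hpf onward with final DMSO 0.64%.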

[2] = UKN5_HCS_SBAD2_cell_viability: Viability Assessment in the University of Konstanz (UKN) Leist Lab Neurite Outgrowth Assay in human iPSC-derived immature Dorsal Root Ganglia Neurons (UKN5) (AID 2284056)
In short: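 iPSC-derived immature peripheral neurons (SBAD2) seeded on Matrigel with CHIR99021, SU5402 and DAPT, dosed 1 h later for 24 h. Viability from Hoechst H-33342 and calcein-AM live staining, high-content imaging; bidirectional fit versus DMSO.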

[3] = UKN5_HCS_SBAD2_neurite_outgrowth: University of Konstanz (UKN) Leist Lab Neurite Outgrowth Assay in human iPSC-derived immature Dorsal Root Ganglia Neurons (UKN5) (AID 2284070); conditions: actives raise or lower the signal
In short: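 Neurite outgrowth is quantified as calcein-AM-labelled neurite area in human iPSC-derived peripheral neurons treated for 24 h, starting 1 h after plating in medium with CHIR99021 (1.5 uM), SU5402 (5 uM) and DAPT (5 uM).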

[4] = UKN2_HCS_IMR90_neural_migration: University of Konstanz (UKN) Leist Lab Neural Crest Cell Migration Assay in human induced IMR90 Pluripotent Stem Cells (UKN2) (AID 2284204); conditions: actives raise or lower the signal
In short: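 Stopper-exclusion migration (cMINC), human iPSC-derived neural crest cells; N2-S + EGF/FGF; compound added 24 h post-stopper removal, 24 h exposure. Readout: calcein-AM/Hoechst 30 min, HCS fluorescence imaging; bidirectional fitting, DMSO baseline.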

[5] = UKN4_HCS_LUHMES_neurite_outgrowth: University of Konstanz (UKN) Leist Lab Neurite Outgrowth Assay in human LUHMES cells (UKN4) (AID 2284206); conditions: actives raise or lower the signal
In short: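 Neurite area in dopaminergic-model LUHMES neurons is measured by high-content imaging of calcein-AM after 24 h treatment starting shortly after day-2 replating; Hoechst staining tracks viability.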

[6] = IUF_NPC1b_proliferation_BrdU_72hr: Leibniz Research Institute for Environmental Medicine (IUF) 72-hour Neural Progenitor Cell Bromodeoxyuridine (BrdU) Proliferation Assay (NPC1b) (AID 2284207)
In short: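 Luminescent BrdU ELISA measured DNA synthesis during the last 16 h of a 72 h exposure of primary human neural progenitor spheres grown with EGF and FGF. Signal was fitted relative to DMSO controls.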

[7] = IUF_NPC1a_proliferation_area_72hr: Leibniz Research Institute for Environmental Medicine (IUF) 72-hour Neural Progenitor Cell Proliferation Area Assay (NPC1a) (AID 2284208)
In short: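 Read-out: increase in sphere area over 72 h by automated phase-contrast imaging, fitted in positive direction versus DMSO baseline. One hNPC sphere (0.25-0.35 mm) per well in EGF/FGF medium; growth-factor withdrawal served as positive control.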

[8] = IUF_NPC1_viability_72hr: Viability Assessment at 72 hours in the Leibniz Research Institute for Environmental Medicine (IUF) Neural Progenitor Cell Proliferation Assay (NPC1) (AID 2284209)
In short: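 Three-day continuous exposure of human neural progenitor spheres under EGF/FGF-driven proliferation; cell viability scored by alamar blue signal versus DMSO.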

[9] = UKN4_HCS_LUHMES_cell_viability: Viability Assessment in the University of Konstanz (UKN) Leist Lab Neurite Outgrowth Assay in human LUHMES cells (UKN4) (AID 2284232)
In short: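 Measured in replated, 2-day-differentiated LUHMES cells treated 24 h; stained 30 min with H-33342 and calcein-AM before high-content imaging.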

[10] = UKN2_HCS_IMR90_cell_viability: Viability Assessment in the University of Konstanz (UKN) Leist Lab Neural Crest Cell Migration Assay in human induced IMR90 Pluripotent Stem Cells (UKN2) (AID 2284233);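 note: cells exposed to compound for 24 h after a 24 h migration phase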
In short: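 Viability read as calcein-AM fluorescence by high-content imaging, Hoechst co-stain, 30 min. Human iPSC (IMR90) neural crest cells had migrated 24 h into stopper-defined gaps before 24 h chemical exposure. Fitted bidirectionally relative to DMSO.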

[11] = IUF_NPC2c_oligodendrocyte_migration_120hr: Leibniz Research Institute for Environmental Medicine (IUF) 120-hour Neural Progenitor Cell Migration Assay for Oligodendrocyte Migration (NPC2c) (AID 2284297);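 note: O4-positive oligodendrocyte migration distance divided by radial glia migration distance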
In short: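 Human fetal cortex-derived neural progenitor spheres (0.3 mm) were plated on poly-D-lysine/laminin in N2 differentiation medium and exposed to 7 concentrations for 120 h, with half-medium renewal at day 3. Oligodendrocyte migration distance was normalized to radial glia migration, relative to DMSO.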

[12] = IUF_NPC2a_radial_glia_migration_120hr: Leibniz Research Institute for Environmental Medicine (IUF) 120-hour Neural Progenitor Cell Migration Assay for Radial Glia Migration (NPC2a) (AID 2284298)
In short: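 Single 0.3 mm primary human fetal-cortex (GW 16-19) NPC spheres were plated on poly-D-lysine/laminin in N2 differentiation medium and exposed from day 0 for 120 h, half-medium refreshed day 3. Migration distance came from Hoechst nuclei-density imaging, relative to DMSO.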

[13] = IUF_NPC2a_radial_glia_migration_72hr: Leibniz Research Institute for Environmental Medicine (IUF) 72-hour Neural Progenitor Cell Migration Assay for Radial Glia Migration (NPC2a) (AID 2284299)
In short: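 Spheres of human primary neural progenitors migrate on poly-D-lysine/laminin under compound exposure at 37C, 5% CO2. The 72 h radial glia migration distance comes from brightfield images, measured manually.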

[14] = IUF_NPC2b_neuronal_migration_120hr: Leibniz Research Institute for Environmental Medicine (IUF) 120-hour Neural Progenitor Cell Migration Assay for Neuron Migration (NPC2b) (AID 2284300)
In short: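 Primary human fetal cortex neural progenitor spheres (0.3 mm) plated on poly-D-lysine/laminin in N2 differentiation medium, exposed 120 h with half-medium refresh at day 3. TUBB3-stained neuron distance from sphere core, normalized to radial glia migration, versus DMSO.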

[15] = IUF_NPC3_neuronal_differentiation_120hr: Leibniz Research Institute for Environmental Medicine (IUF) 120-hour Neuronal Differentiation Assay (NPC3) (AID 2284301)
In short: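 hNPC spheres, PDL/laminin, DMEM/F12 3:1 + 1% N2, 37C, 5% CO2; 7 concentrations + solvent control, 5 d exposure, half-change day 3. Fix 120 h; TUBB3/Hoechst ICC, CNN neuron calling; % neurons vs nuclei, DMSO-normalized.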

[16] = IUF_NPC4_neurite_length_120hr: Leibniz Research Institute for Environmental Medicine (IUF) 120-hour Neuronal Morphology Assay for Neurite Length (NPC4) (AID 2284302)
In short: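 hNPC spheres (0.3 mm, fetal brain GW 16-19) on PDL/laminin, DMEM:F12 3:1 + 1% N2, 37C 5% CO2; 7 concs + solvent control, day 0-5, half medium change d3; fix 120 h, TUBB3 ICC, mean neurite length um vs DMSO.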

[17] = IUF_NPC4_neurite_area_120hr: Leibniz Research Institute for Environmental Medicine (IUF) 120-hour Neuronal Morphology Assay for Neurite Area (NPC4) (AID 2284305; active = hit-call score of the fitted dose curve at least 0.9, where 1 is the maximum)
In short: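 hNPC spheres on PDL/laminin, N2 medium, 37C/5% CO2; dosed day 0, half-medium refresh day 3; fixed 120 h; TUBB3/Hoechst ICC, high-content imaging; neurite area = mean pixels per neuron (nuclei excluded); DMSO baseline, max 0.1%.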

[18] = IUF_NPC2-5_cytotoxicity_72hr: Cytotoxicity Assessment at 72 hours in the Leibniz Research Institute for Environmental Medicine (IUF) Neural Progenitor Cell Migration and Differentiation Assay for Cytotoxicity (NPC2-5) (AID 2284306; active = hit-call score of the fitted dose curve at least 0.9, where 1 is the maximum;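 note: LDH release into supernatant measured by resorufin fluorescence marking membrane damage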)
In short: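 hNPC spheres (0.3 mm), PDL/laminin, DMEM/F12 3:1 + 1% N2; cpd from d0, 7 concs + SC, DMSO max 0.1%; half-medium refresh d3. Readout: supernatant LDH via resorufin fluorescence (RFU), 72 h; gain-of-signal fit.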

[19] = IUF_NPC2-5_cytotoxicity_120hr: Cytotoxicity Assessment at 120 hours in the Leibniz Research Institute for Environmental Medicine (IUF) Neural Progenitor Cell Migration and Differentiation Assay (NPC2-5) (AID 2284307; active = hit-call score of the fitted dose curve at least 0.9, where 1 is the maximum)
In short: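 Human fetal neural progenitor spheres (0.3 mm, GW 16-19 cortex) were plated on poly-D-lysine/laminin in N2 differentiation medium and exposed for 120 h, with half-medium refresh at day 3. LDH release into supernatant was read by resorufin fluorescence.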

[20] = IUF_NPC2-5_cell_number_120hr: Cell Number Assessment at 120 hours in the Leibniz Research Institute for Environmental Medicine (IUF) Neural Progenitor Cell Migration and Differentiation Assay (NPC2-5) (AID 2284308);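 note: count of Hoechst-stained nuclei in migration zone around plated human neural progenitor spheres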
In short: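 Primary human fetal neural progenitor spheres (GW 16-19, 0.3 mm) plated on poly-D-lysine/laminin in N2 differentiation medium, exposed from day 0 for 120 h with half-medium refresh at day 3; Hoechst-positive nuclei counted in migration area versus DMSO control.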

[21] = IUF_NPC2-5_viability_120hr: Viability Assessment at 120 hours in the Leibniz Research Institute for Environmental Medicine (IUF) Neural Progenitor Cell Migration and Differentiation Assay (NPC2-5) (AID 2284312)
In short: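 Human fetal neural progenitor spheres (0.3 mm) plated on poly-D-lysine/laminin in N2 differentiation medium, exposed 120 h with half-medium refresh at day 3. Viability by alamar blue resazurin fluorescence; 7 concentrations, DMSO max 0.1%.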

[22] = IUF_NPC1_cytotoxicity_72hr: Cytotoxicity Assessment at 72 hours in the Leibniz Research Institute for Environmental Medicine (IUF) Neural Progenitor Cell Proliferation Assay (NPC1) (AID 2284332; active = hit-call score of the fitted dose curve at least 0.9, where 1 is the maximum;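 note: rising LDH signal means more cytotoxicity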)
In short: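 Readout is fluorescence from LDH-dependent resazurin conversion, sampled from culture medium after compound contact lasting 72 h. Each well holds one 0.25-0.35 mm human progenitor sphere kept at 37C, 5% CO2 with EGF and FGF.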

Structure (SMILES): CN(C(=O)C(F)(F)C(F)(F)C(F)(F)F)[Si](C)(C)C
- outcome [1]: inactive

Structure (SMILES): CC(C)CC(C)c1sccc1NC(=O)c1cn(C)nc1C(F)(F)F (configuration not stated)
- outcome [2]: inactive
- outcome [3]: inactive
- AC50 [4]: 65.6 µM (active)
- AC50 [5]: 73.1 µM (active)
- outcome [6]: inactive
- outcome [7]: inactive
- outcome [8]: inactive
- outcome [9]: inactive
- AC50 [10]: 77.1 µM (active)
- outcome [11]: inactive
- AC50 [12]: 10 µM (active)
- outcome [13]: inactive
- outcome [14]: inactive
- outcome [15]: inactive
- outcome [16]: inactive
- outcome [17]: inactive
- outcome [18]: inactive
- outcome [19]: inactive
- outcome [20]: inactive
- outcome [21]: inactive
- outcome [22]: inactive
